Screening results: PubChem BioAssay, National Center for Advancing Translational Sciences (NCATS)
Compounds with a hit are over-represented: about 6.5% of the library has one in this group of screens.
MARV entry inh = blocks Marburg virus binding to or entry into cells; Marburg virus pseudotyped entry inhibition, cell reporter; Potency, µM (top dose mostly 37.8 µM), most hits filed as inhibitors; 300,000 compounds, 1.8% hits; AID 540276; calls by dose curve; tested in HEK293 cells
HCMV inh = inhibitors of human cytomegalovirus; 410,000 compounds, 4.5% hits; HFF cells, HCMV-luciferase reporter, 72 h; active compounds read low; activity change, negative = inhibition, % at 57.5 µM; in the data active = activity change below about -60%; inconclusive = no clear call, values can overlap the other calls; inactive = above about -39%
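Steps: HFFs plated, 16 h 37C; compounds added; HCMV-luciferase added to MOI 1 PFU/cell; 72 h 37C; OneGlo reagent, 5 min room temperature; luminescence read, normalized to controls.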
VACV mCherry inh = vaccinia inhibition (mCherry reporter). 310,000 compounds, 0.63% hits. Potency, µM (series often up to 36.5 µM), usual class: inhibitors. Vaccinia virus mCherry reporter infection, fluorescence; calls by dose curve; tested in A549 cells; also: nearly all actives have a fitted effect of over 35% in size
Vaccinia Venus = vaccinia inhibition (Venus reporter). Potency, µM (highest dose often 36.5 µM), actives largely listed as inhibitors. 330,000 compounds, 0.46% hits. Vaccinia virus Venus reporter expression, fluorescence; calls by dose curve; tested in A549 cells; also: nearly all actives have a fitted effect of over 30% in size
FMDV inh = foot and mouth disease virus antiviral activity | FMDV antiviral cell-based qHTS | Potency, µM (top dose mostly 57.9 µM), usual class: inhibitors | 410,000 compounds, 1.2% hits | AID 1159524; calls by dose curve; tested in HEK293T cells; also: read-out not given here; nearly all actives have a fitted effect of over 45% in size
LASV entry inh = blocks Lassa virus binding to or entry into cells. Lassa virus pseudotype entry inhibition, cell reporter. 300,000 compounds, 1.2% hits. AID 540256. Potency, µM (top dose mostly 37.9 µM), actives largely listed as inhibitors; calls by dose curve; tested in HEK293 cells; also: nearly all actives have a fitted effect of over 50% in size
Hits are given with their value; [ ] = dose if it differs, or a comment.

How did CN(CCCNC(=O)c1cn(C)c2ccc(S(=O)(=O)N(C)C)cc2c1=O)c1ccccc1 do in these assays?
MARV entry inh: inactive; HCMV inh: -63.9; VACV mCherry inh: inactive; Vaccinia Venus: inactive; FMDV inh: inactive; LASV entry inh: inactive

Results for Cc1cc(C)n(-c2ccc(C(=O)Nc3cccc([N+](=O)[O-])c3)cc2)n1 ?
MARV entry inh: inconclusive; HCMV inh: inconclusive; VACV mCherry inh: inactive; Vaccinia Venus: inactive; FMDV inh: inactive; LASV entry inh: inactive

How did COc1ccc(NC(=O)N2C[C@H]3[C@@H](c4ccccc42)[C@@H](CO)N3C(=O)C2CC2)cc1 do in these assays?
HCMV inh: inactive

What do the screens show for `Cc1nn(-c2ccccc2)c(Cl)c1C(=O)OCC(=O)NCCc1ccccc1`?
MARV entry inh: 11.2µM; HCMV inh: inactive; VACV mCherry inh: inactive; Vaccinia Venus: inactive; FMDV inh: inactive; LASV entry inh: inconclusive

How did Cn1c(=O)n(C)c2cc([N+](=O)[O-])c(N3CCN(C(=O)c4ccccc4Br)CC3)cc21 do in these assays?
MARV entry inh: inconclusive; HCMV inh: inconclusive; VACV mCherry inh: inactive; Vaccinia Venus: inactive; FMDV inh: 16µM; LASV entry inh: inconclusive

How did O=S(=O)(Nc1ccc2c(c1)OCCO2)c1cccc2nsnc12 do in these assays?
MARV entry inh: inactive; HCMV inh: -68.0; VACV mCherry inh: inactive; Vaccinia Venus: inactive; FMDV inh: inconclusive; LASV entry inh: inactive

Results for COc1ccc(OC)c2c(/C=C/c3c(C)[nH]c4ccccc34)ccnc12 ?
VACV mCherry inh: 12.6µM; Vaccinia Venus: inactive

Results for O=C(N/N=C/c1cc([N+](=O)[O-])ccc1Cl)c1cc(-c2ccccc2)nc2ccccc12 ?
HCMV inh: inactive; FMDV inh: inconclusive

What do the screens show for `Cc1cccc(S(=O)(=O)c2c(N)n(/N=C/c3ccco3)c3nc4ccccc4nc23)c1`?
MARV entry inh: inconclusive; HCMV inh: inactive; FMDV inh: inactive; LASV entry inh: inactive

Results for O=C(N/N=C/c1cc([N+](=O)[O-])ccc1O)c1cc(-c2ccccc2)nc2ccccc12 ?
MARV entry inh: 2.51µM; HCMV inh: -99.7; VACV mCherry inh: inconclusive; Vaccinia Venus: inactive; FMDV inh: inactive; LASV entry inh: 8.91µM

What do the screens show for `O=C(COc1ccccc1)Nc1c(C(=O)N2CCN(c3ccc(F)cc3)CC2)oc2ccccc12`?
HCMV inh: -107; VACV mCherry inh: inactive; Vaccinia Venus: inactive; FMDV inh: inactive; LASV entry inh: inactive

How did Cc1ccc(C(NC(=O)C2CCCCC2)c2c(O)ccc3ccccc23)cc1 (stereo not given) do in these assays?
MARV entry inh: inconclusive; HCMV inh: -66.4; VACV mCherry inh: inactive; Vaccinia Venus: inconclusive; FMDV inh: inactive; LASV entry inh: inconclusive

Results for Clc1ccc(-c2csc3ncnc(NCCN4CCOCC4)c23)cc1 ?
MARV entry inh: inconclusive; HCMV inh: -75; VACV mCherry inh: inactive; Vaccinia Venus: inconclusive; FMDV inh: inconclusive; LASV entry inh: inconclusive

How did CCO[C@H]1OC(C(=O)N2CCN(C)CC2)=C[C@@H](C(C)(C)C)[C@@H]1CCCO do in these assays?
HCMV inh: inactive; VACV mCherry inh: inactive; Vaccinia Venus: inactive; FMDV inh: inactive

Results for CCCc1ccc(-c2ccc(C(=O)Oc3ccc(OCC)cc3)cc2)nc1 ?
HCMV inh: inactive; VACV mCherry inh: inactive; Vaccinia Venus: inactive; FMDV inh: inactive; LASV entry inh: inactive

Results for COc1cc2c(cc1OC)C(c1ccc(Cl)cc1)=NCC2 ?
HCMV inh: inactive; FMDV inh: inactive

Results for Cc1ccc(Sc2ncccc2[N+](=O)[O-])cc1 ?
MARV entry inh: inactive; HCMV inh: inactive; VACV mCherry inh: inconclusive; Vaccinia Venus: inactive; FMDV inh: inactive; LASV entry inh: inconclusive

What do the screens show for `Cc1ccc(CNC(=O)C2CCN(S(=O)(=O)c3ccc4c(c3)CC(C)N4C(=O)C3CC3)CC2)cc1` (stereo not given)?
HCMV inh: inactive; VACV mCherry inh: inactive[7.34 µM]; Vaccinia Venus: inactive[7.34 µM]; FMDV inh: inactive

What do the screens show for `CCCCC/C=C\C=C\[C@H](O)CCCCCCCC(=O)O`?
VACV mCherry inh: inactive[0.293 µM]; Vaccinia Venus: inactive[0.293 µM]; FMDV inh: inactive[0.463 µM]

Results for CCOC(=O)N1CCc2c(sc(NCc3cccs3)c2C(=O)Nc2ccc(OC)cc2OC)C1 ?
HCMV inh: -91; VACV mCherry inh: inactive; Vaccinia Venus: inactive; FMDV inh: inconclusive; LASV entry inh: inconclusive

Results for C#CCCCO/N=C1\C[C@@H](O)[C@@H](O)[C@@H]2[C@@H]3C(=O)N(Cc4ccc5c(c4)OCO5)C(=O)[C@@H]3CC[C@@H]12 ?
MARV entry inh: inactive

How did Cc1ccccc1S(=O)(=O)N[C@H]1CC[C@@]23CCCN2C(=O)CCC[C@H]3[C@H]1Cc1ccccc1 do in these assays?
HCMV inh: inactive

What do the screens show for `CCC(=O)N1CCN(c2ccc(NC(=O)c3ccc([N+](=O)[O-])o3)cc2)CC1`?
MARV entry inh: inactive; HCMV inh: -98.3; VACV mCherry inh: inconclusive; Vaccinia Venus: inconclusive; FMDV inh: inactive; LASV entry inh: inconclusive

Results for CS(=O)(=O)N(CC(O)Cn1c2ccccc2c2ccccc21)c1ccccc1 (stereo not given) ?
MARV entry inh: inconclusive; HCMV inh: inactive; Vaccinia Venus: inconclusive; FMDV inh: inconclusive; LASV entry inh: inactive

What do the screens show for `O=C(Nc1cccc2ncccc12)c1ccc(Br)c([N+](=O)[O-])c1`?
MARV entry inh: inconclusive; HCMV inh: -63; VACV mCherry inh: inactive; Vaccinia Venus: inactive; FMDV inh: inactive; LASV entry inh: inconclusive

Results for COc1ccc(Nc2ncnc3c2nc2n3CCCCC2)cc1 ?
HCMV inh: inactive; VACV mCherry inh: inactive; Vaccinia Venus: inactive; FMDV inh: inactive; LASV entry inh: inactive

What do the screens show for `c1ccc(-c2cc3c(Nc4ccc5c(c4)OCCO5)nccc3[nH]2)cc1`?
HCMV inh: inactive

How did Cc1ccc(Cn2c(SCCN3CCCCC3)nc3c2c(=O)n(C)c(=O)n3C)cc1 do in these assays?
MARV entry inh: inconclusive; HCMV inh: -100; Vaccinia Venus: inconclusive; FMDV inh: inactive; LASV entry inh: inconclusive

How did COc1ccc2[nH]cc(CCO)c2c1 do in these assays?
VACV mCherry inh: inactive; Vaccinia Venus: inactive; FMDV inh: inactive

How did CC1CCC(NC(=O)CCc2cn(Cc3ccccc3Cl)c3ccccc23)CC1 (stereo not given) do in these assays?
HCMV inh: inactive; VACV mCherry inh: inactive; Vaccinia Venus: inactive; FMDV inh: inactive; LASV entry inh: inconclusive

How did COc1cc(C(O)c2nc(C(=O)NCCN(C)C)cs2)cc(OC)c1OC (stereo not given) do in these assays?
HCMV inh: inactive

What do the screens show for `CCCc1cc(=O)n2nc(N3CCC(C(=O)N4CCN(c5ccc(OC)cc5)CC4)CC3)sc2n1`?
HCMV inh: -86.8; FMDV inh: inconclusive

What do the screens show for `Cc1ccc(OCCSc2nc3ccccc3n2CC(=O)N2CCOCC2)cc1`?
MARV entry inh: inconclusive; HCMV inh: inactive; VACV mCherry inh: inactive; Vaccinia Venus: inactive; FMDV inh: inactive; LASV entry inh: inconclusive
